From PubChem BioAssay AID1159580 (chemical genetic matrix, 2015)
Several values for one entry are separate records, joined by “and”; a condition that tells them apart may be missing. Equal values may be shown once. Among all 5,500 compounds or so, about 2,000 (36%) were called active. Inconclusive results (about 18%) are left out. No stated cut-off is given here; in the data, active means normalized growth mostly below about 0.91 (no sharp cut-off); inconclusive means no clear call, values can overlap the other calls; inactive means mostly above about 0.92. Some of the results follow.

Test: chemical genetic growth profiling, strain panel (AID 1159580);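 further: tested at 20 µM; growth read once vehicle control cultures reached saturation at 30 °C; 1 = growth at the plate median or of vehicle wells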
Details: S. cerevisiae deletion strains, growth OD

Measured: normalized growth

CC[C@@]1(O)C(=O)OCc2c1cc1n(c2=O)Cc2cc3ccccc3nc2-1
inactive: locus YBR021W, strain FUR4, stronger effect = lower value 0.889 | locus YBR171W, strain sec66, stronger effect = lower value 0.949 | locus YBR229C, strain ROT2, stronger effect = lower value 0.982 | locus YBR279W, strain paf1, stronger effect = lower value 0.98 | locus YDL040C, strain nat1, stronger effect = lower value 0.952 | locus YDR150W, strain NUM1, stronger effect = lower value 0.998 | locus YEL061C, strain CIN8, stronger effect = lower value 0.947 | locus YER110C, stronger effect = lower value 0.944 | locus YER111C, strain swi4, stronger effect = lower value 0.97 | locus YER155C, strain BEM2 (second series), stronger effect = lower value 0.887 | locus YGL167C, strain pmr1, stronger effect = lower value 0.95 | locus YHR013C, strain ard1, stronger effect = lower value 0.868 | locus YHR027C, strain rpn1, stronger effect = lower value 0.933 | locus YHR094C, strain hxt1, stronger effect = lower value 0.941 | locus YIL066C, strain RNR3, stronger effect = lower value 0.921 | locus YJL134W, strain LCB3, stronger effect = lower value 0.997 | locus YJL168C, strain set2, stronger effect = lower value 0.961
active: locus YAL013W, strain DEP1, stronger effect = lower value 0.829 | locus YAL021C, strain ccr4, stronger effect = lower value 0.327 | locus YAL026C, strain drs2, stronger effect = lower value 0.626 | locus YAL030W, strain snc1, stronger effect = lower value 0.813 | locus YBL061C, strain skt5, stronger effect = lower value 0.859 | locus YBR009C, strain hhf1, stronger effect = lower value 0.681 | locus YBR023C, strain chs3, stronger effect = lower value 0.803 | locus YBR231C, strain swc5, stronger effect = lower value 0.696 | locus YCL011C, strain gbp2, stronger effect = lower value 0.577 | locus YCL016C, strain dcc1, stronger effect = lower value 0.134 | locus YCL029C, strain bik1, stronger effect = lower value 0.884 | locus YCL061C, strain MRC1, stronger effect = lower value 0.821 | locus YCL069W, strain vba3, stronger effect = lower value 0.788 | locus YCR088W, strain abp1, stronger effect = lower value 0.747 | locus YDL005C, strain med2, stronger effect = lower value 0.882 | locus YDL035C, strain GPR1, stronger effect = lower value 0.843 | locus YDL074C, strain BRE1, stronger effect = lower value 0.613 | locus YDL101C, strain DUN1, stronger effect = lower value 0.654 | locus YDL134C, strain PPH21, stronger effect = lower value 0.81 | locus YDL185W, strain tfp1, stronger effect = lower value 0.782 | locus YDL192W, strain arf1, stronger effect = lower value 0.838 | locus YDR001C, strain nth1, stronger effect = lower value 0.882 | locus YDR069C, strain doa4, stronger effect = lower value 0.767 | locus YDR101C, strain arx1, stronger effect = lower value 0.897 | locus YDR137W, strain rgp1, stronger effect = lower value 0.74 | locus YDR159W, strain sac3, stronger effect = lower value 0.821 | locus YDR162C, strain NBP2, stronger effect = lower value 0.688 | locus YDR195W, strain ref2 0.538 | locus YDR297W, strain sur2, stronger effect = lower value 0.884 | locus YDR318W, strain mcm21, stronger effect = lower value 0.796 | locus YDR334W, strain swr1, stronger effect = lower value 0.786 | locus YDR335W, strain msn5, stronger effect = lower value 0.841 | locus YDR388W, stronger effect = lower value 0.793 | locus YDR392W, strain spt3, stronger effect = lower value 0.284 | locus YDR502C, strain sam2, stronger effect = lower value 0.803 | locus YEL003W, strain gim4, stronger effect = lower value 0.834 | locus YEL037C, strain rad23, stronger effect = lower value 0.851 | locus YEL061C, strain CIN8 (second series), stronger effect = lower value 0.848 | locus YER015W, strain faa2, stronger effect = lower value 0.784 | locus YER016W, strain bim1, stronger effect = lower value 0.754 | locus YER155C, strain BEM2, stronger effect = lower value 0.837 | locus YER167W, strain BCK2, stronger effect = lower value 0.82 | locus YFR010W, strain ubp6, stronger effect = lower value 0.617 | locus YGL078C, strain dbp3, stronger effect = lower value 0.883 | locus YGL086W, strain mad1, stronger effect = lower value 0.847 | locus YGL173C, strain kem1, stronger effect = lower value 0.882 | locus YGL227W, strain vid30, stronger effect = lower value 0.894 | locus YGL240W, strain doc1, stronger effect = lower value 0.565 | locus YGL248W, strain PDE1, stronger effect = lower value 0.879 | locus YGL253W, strain hxk2, stronger effect = lower value 0.885 | locus YGR135W, strain pre9, stronger effect = lower value 0.878 | locus YGR229C, strain SMI1, stronger effect = lower value 0.384 | locus YGR252W, strain gcn5, stronger effect = lower value 0.655 | locus YHR079C, strain IRE1 (second series), stronger effect = lower value 0.801 | locus YHR079C, strain IRE1, stronger effect = lower value 0.791 | locus YHR129C, strain ARP1, stronger effect = lower value 0.801 | locus YHR142W, strain chs7, stronger effect = lower value 0.772 | locus YHR200W, strain rpn10, stronger effect = lower value 0.711 | locus YIL073C, strain SPO22, stronger effect = lower value 0.598 | locus YIL125W, strain kgd1, stronger effect = lower value 0.774 | locus YIR030C, strain dcg1, stronger effect = lower value 0.826 | locus YJL092W, strain hpr5, stronger effect = lower value 0.22 | locus YJL095W, strain BCK1 (second series), stronger effect = lower value 0.855 | locus YJL095W, strain BCK1, stronger effect = lower value 0.751 and 0.84 | locus YJL115W, strain asf1, stronger effect = lower value 0.132 | locus YJL129C, strain trk1, stronger effect = lower value 0.537 | locus YJL154C, strain vps35, stronger effect = lower value 0.811 | locus YJL164C, strain tpk1, stronger effect = lower value 0.634 | locus YJL166W, strain qcr8, stronger effect = lower value 0.748 | locus YJL187C, strain SWE1 (second series), stronger effect = lower value 0.848 | locus YJL187C, strain SWE1, stronger effect = lower value 0.876 | locus YJR043C, strain POL32, stronger effect = lower value 0.561
0.94 (inactive) and 0.843 (active): locus YHR030C, strain SLT2, stronger effect = lower value
